Data on 30 compounds can be found in PubChem BioAssay (Tox21).

A number with no mark means an inactive call. Results filed as inconclusive are left out. Active and inactive are the calls of the source. Unless noted, calls follow the shape of the dose curve; as a rule, active = well fitted curve in the direction sought with a large enough effect in the repeat runs; inconclusive = weak or mixed curves; inactive = no such curve, though single readings can be large; an effect the other way counts as inactive or inconclusive.

Test [1] can be described thus: A CellTox Green Cytotoxicity Assay to monitor cytotoxicity in HepG2 cells - 8 hour (AID 1224890). Also: nearly all actives have a fitted effect of over 45% in size. Put shortly: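 Nonlytic assay: viable cells exclude the dye, so fluorescence scales with cell death. HepG2 at 600 cells/well, compounds added after 5 h, signal read across 40 h.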
Test [2] in a line: qHTS assay to identify small molecule antagonists of the estrogen receptor alpha (ER-alpha) signaling pathway using the BG1 cell line in the presence of 0.1 nM 17-beta-estradiol - cell viability counter screen (AID 1259241). Also: nearly all actives have a fitted effect of over 40% in size. The essentials:
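VM7Luc4E2 cells (endogenous full-length ER-alpha, 4xERE-luciferase), cultured 5 days in charcoal-stripped serum, exposed to compounds with 0.1 nM 17beta-estradiol (final) for 22 hr at 37C. Viability read in same wells as live-cell protease fluorescence after 30 min.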
For orientation: Quantitative high-throughput screening tests each substance at several concentrations.

Test [3] can be described thus: qHTS assay to identify small molecule antagonists of the androgen receptor (AR) signaling pathway using the MDA cell line in the presence of 0.5 nM R1881 - cell viability counter screen (AID 1259242). Also: nearly all actives have a fitted effect of over 45% in size. Put shortly:
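R1881 at 0.5 nM final stimulated MDA-kb2 cells during 16 hr compound treatment at 37C. Cytotoxicity read: CellTiter-Fluor fluorescence after 30 min.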

Test [4] concerns the target Estrogen receptor (Homo sapiens) (UniProt P03372). Put plainly: qHTS assay to identify small molecule antagonists of the estrogen receptor alpha (ER-alpha) signaling pathway using the BG1 cell line in the presence of 0.1 nM 17-beta-estradiol (AID 1259244). Also: nearly all actives have a fitted effect of over 50% in size. Also: potency is read from the fitted curve at half-maximal effect. Put shortly: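 VM7Luc4E2; 4xERE-luciferase; 0.1 nM E2 final; 22 h co-incubation, 37C; ONE-Glo luminescence after 30 min at room temperature.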

A short description of test [5]: qHTS assay to identify small molecule HDAC inhibitors (AID 1259364).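 Also: wild-type HCT-116 cells with endogenous class I/II HDAC activity; top concentration of the series differs between compounds; nearly all actives have a fitted effect of over 45% in size.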 Put shortly:
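Relative class I and II HDAC activity is taken from the luminogenic signal in HCT-116 cells, with compound exposure 2 hr and reagent development 30 min at room temperature.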

A short description of test [6]: qHTS assay to identify small molecule HDAC inhibitors - cell viability counter screen (AID 1259365). Also: series mostly up to about 92 µM; nearly all actives have a fitted effect of over 50% in size. Put shortly:
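Wild-type HCT-116 cells, 1,500/well, cultured overnight, then compound-treated 2 h at 37 C. Viability measured as ATP luminescence with CellTiter-Glo after 30 min at room temperature.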

A short description of test [7]: qHTS assay to identify small molecule agonists of the sonic hedgehog signaling (Shh) pathway - cell viability counter screen (AID 1259366). Also: nearly all actives have a fitted effect of over 50% in size. The essentials:
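NIH/3T3-derived Gli1-Luc reporter cells, 2,000 per well, received compound after 4 h and were treated about 23 h at 37C. Viability measured in the same wells by CellTiter-Fluor fluorescence after 1 h.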

Test [8] can be described thus: qHTS assay to identify small molecule antagonists of the sonic hedgehog signaling (Shh) pathway - cell viability counter screen (AID 1259367). Also: nearly all actives have a fitted effect of over 55% in size. Put shortly:
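NIH/3T3-derived Gli1-Luc reporter cells, 2,000/well, plated 4 hr before compound addition, then stimulated with conditioned medium for 24 hr at 37C. Viability measured in the same wells by CellTiter-Fluor fluorescence, reagent added at 23 hr for 1 hr.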

Test [9] in a line: qHTS assay to identify small molecule phospholipidosis (PLD) inducers (AID 1259344; active = well fitted curve in the direction sought with a large enough effect; an effect the other way counts as inactive or inconclusive). The essentials: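 HepG2 cells, 900/well, treated with compound plus LipidTOX Red for 24 h at 37 C; amiodarone positive and DMSO negative controls. Fixed with paraformaldehyde/Hoechst, then high-content imaging scored LipidTOX pit count and integrated intensity per well and per cell.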
% is scaled to controls: 0 for no effect and ±100 for the full control effect.

Chain of Estrogen receptor (Homo sapiens) (P03372 whole entry, looked up): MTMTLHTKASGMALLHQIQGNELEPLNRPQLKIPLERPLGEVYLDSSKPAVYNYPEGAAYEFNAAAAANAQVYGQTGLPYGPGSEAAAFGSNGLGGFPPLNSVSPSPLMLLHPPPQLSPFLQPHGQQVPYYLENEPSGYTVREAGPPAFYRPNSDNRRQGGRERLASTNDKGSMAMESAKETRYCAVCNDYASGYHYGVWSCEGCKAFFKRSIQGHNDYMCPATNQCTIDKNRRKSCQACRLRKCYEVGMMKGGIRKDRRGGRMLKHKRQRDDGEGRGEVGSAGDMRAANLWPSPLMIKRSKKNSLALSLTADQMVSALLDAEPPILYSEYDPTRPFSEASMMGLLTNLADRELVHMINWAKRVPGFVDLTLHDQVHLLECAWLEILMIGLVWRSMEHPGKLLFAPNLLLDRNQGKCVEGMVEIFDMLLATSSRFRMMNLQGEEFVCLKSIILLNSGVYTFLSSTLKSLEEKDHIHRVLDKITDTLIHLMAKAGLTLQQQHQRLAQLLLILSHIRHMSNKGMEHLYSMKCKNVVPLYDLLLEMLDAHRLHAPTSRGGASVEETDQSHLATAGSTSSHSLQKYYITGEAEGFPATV

In the case of `Brc1ccc(Oc2ccccc2)cc1`, the Potency entry in test [1], in test [2], in test [3], in test [4], in test [5] and in test [6] was “inactive” in each case.
For `COC(=O)C(Br)CBr` (centres undefined), the Potency entry in test [1], in [2], in [3], in test [4], in test [5] and in test [6] was “inactive” each time. Also, the Potency entry in test [7] and in test [8] was “inactive” each time.
For `N#CCc1ccccc1`, the Potency entry in test [1], in test [2], in [3], in [4], in [5] and in test [6] was “inactive” throughout. Moreover, the Potency entry in test [7] and in [8] was “inactive” each time.
In the case of `Cc1c(F)c(F)c(COC(=O)C2C(/C=C(\Cl)C(F)(F)F)C2(C)C)c(F)c1F` (centres undefined), the Potency result in test [1], in test [2], in test [3], in test [4], in [5] and in test [6] was “inactive” each time. Also, the Potency result in test [7] and in test [8] was “inactive” throughout.
For `BrCCCCBr`, the Potency result in test [1], in test [2], in [3], in test [4], in test [5] and in test [6] was “inactive” each time. Besides, the Potency entry in [7] and in [8] was “inactive” each time.
For the compound `CCN(C)N=O`, the Potency entry in [1], in test [2], in [3], in test [4], in test [5] and in [6] was “inactive” throughout. The Potency result in test [7] is “inactive”.
For the compound `O=C(O)C(F)(F)C(F)(F)C(F)(F)C(F)(F)C(F)(F)C(F)(F)C(F)(F)C(F)(F)C(F)(F)F`, the Potency result in [1], in test [2], in test [3], in test [4], in test [5] and in [6] was “inactive” each time. For the same compound, the Potency entry in [7] and in test [8] was “inactive” each time.
As to `O=C1C(=O)c2cccc3cccc1c23`, the Potency entry in [1], in [2], in test [3], in [5], in test [6] and in test [7] was “inactive” throughout. In addition, the Potency in test [4] was 54.4 µM (active).
Regarding `CCOP(=O)(OCC)SCCSCC`, the Potency entry in test [1], in [2], in test [3], in test [4], in test [5] and in [6] was “inactive” throughout. The Potency entry in [7] was “inactive”.
As to `CCCN(CCC)c1c([N+](=O)[O-])cc(S(C)(=O)=O)cc1[N+](=O)[O-]`, the Potency entry in [1], in test [2], in test [3], in [4], in [5] and in test [6] was “inactive” each time. The Potency entry in test [7] is “inactive”.
As to `C=CC(C)=O`, the Potency entry in test [1], in [2], in test [3], in test [4], in test [5] and in test [6] was “inactive” in each case. The Potency entry in test [7] and in test [8] was “inactive” in each case.
Consider `CC(=O)C(C)(C)C`, for which the Potency result in test [1], in test [2], in test [3], in test [4], in test [5] and in test [6] was “inactive” throughout. Further, in test [7], the Potency entry was “inactive”.
In the case of `O=C(CBr)OCc1ccccc1`, the Potency result in test [1], in [2], in test [3], in test [4], in [5] and in [6] was “inactive” in each case. For the same compound, the Potency entry in test [7] and in test [8] was “inactive” each time.
`CCCC(=O)Cl`: the Potency result in test [1], in test [2], in test [3], in test [4], in [5] and in test [6] was “inactive” each time. Also, the Potency entry in test [7] and in test [8] was “inactive” in each case.
Consider `CCOC(=O)C(Cl)C(C)=O` (centres undefined), for which the Potency entry in [1], in test [2], in [3], in test [4], in test [5] and in test [6] was “inactive” throughout. In addition, the Potency entry in [7] and in [8] was “inactive” throughout.
`C=CCN1CC[C@]23c4c5ccc(O)c4O[C@H]2C(=O)CC[C@@]3(O)[C@H]1C5`: the Potency result in test [1], in test [2], in test [3], in [5], in test [6] and in test [7] was “inactive” throughout. The Potency entry in test [8] is “inactive”. Moreover, the result in test [9] was inactive.
In the case of `Cc1ccc(N)cc1C`, the Potency entry in test [1], in [2], in test [3], in [4], in [5] and in test [6] was “inactive” in each case. Further, the Potency entry in [8] was “inactive”.
In the case of `Cl/C=C\Cl`, the Potency result in test [1], in test [2], in [3], in test [4], in test [5] and in test [6] was “inactive” throughout. Further, the Potency entry in [7] and in [8] was “inactive” throughout.
As to `O=C(OC1CCCCC1)c1ccccc1C(=O)OC1CCCCC1`, the Potency entry in [1], in [2], in test [3], in test [4], in [5] and in test [6] was “inactive” in each case. The Potency result in test [8] was “inactive”.
On to `O=NN1CCNCC1`, for which the Potency result in [1], in [2], in [3], in test [4], in test [5] and in test [6] was “inactive” throughout. Moreover, in test [8], the Potency entry is “inactive”.
Take `Cl/C=C\C[N+]12CN3CN(CN(C3)C1)C2`: the Potency result in [1], in [2], in test [3], in test [4], in test [5] and in test [6] was “inactive” in each case. Moreover, the Potency entry in test [7] and in test [8] was “inactive” throughout.
`Nc1nc(=S)[nH][nH]1`: the Potency entry in test [1], in test [2], in test [3], in [4], in test [5] and in [6] was “inactive” each time. In addition, the Potency entry in test [7] and in test [8] was “inactive” each time.
In the case of `N#Cc1ccc(Cl)cc1`, the Potency result in [1], in [2], in test [3], in [4], in test [5] and in [6] was “inactive” each time. Besides, the Potency entry in test [8] is “inactive”.
For the compound `CC(=O)CCC(C)=O`, the Potency result in test [1], in [2], in test [3], in test [4], in test [5] and in [6] was “inactive” throughout. In addition, the Potency entry in test [7] and in [8] was “inactive” each time.
`C#CCOC(C(=O)OCCN(C)C)(c1ccccc1)c1ccccc1`: the Potency entry in test [1], in test [2], in [3], in [5] and in [6] was “inactive” throughout. For the same compound, the call in test [9] was inactive.
For `CC(C)(C)C(O)C(Oc1ccc(Cl)cc1)n1cncn1` (centres undefined), the Potency entry in test [1], in test [2], in test [3], in test [5], in [6] and in [7] was “inactive” throughout. Also, the PLD induction in test [9] was -1.67% [at 3.15 µM].
Take `CN1C(=O)NC(=O)C(C)(C2=CCCCC2)C1=O` (centres undefined): the Potency entry in test [1], in test [2], in test [3], in test [5], in test [6] and in [7] was “inactive” in each case. The Potency result in test [8] is “inactive”. Moreover, the call in test [9] was inactive.
Consider `ClP(Cl)(Cl)(Cl)Cl`, for which the Potency result in [1], in test [2], in test [3], in test [4], in [5] and in [6] was “inactive” in each case. Further, the Potency entry in test [7] and in test [8] was “inactive” throughout.
On to `CC(C)(OO)c1ccccc1`, for which the Potency result in [1], in test [2], in [3], in test [4], in [5] and in test [6] was “inactive” in each case. In addition, in [8], the Potency entry is “inactive”.
`NNC(=O)c1cccnc1`: the Potency result in test [1], in test [2], in [3], in test [4], in test [6] and in [7] was “inactive” throughout. The Potency entry in test [8] is “inactive”.
